Results taken from PubChem BioAssay (NCATS).
Records with an inconclusive call do not appear. Active and inactive are the calls of the source. Unless noted, calls follow the shape of the dose curve; as a rule, active = well fitted curve in the direction sought with a large enough effect; inconclusive = small, poorly fitted or top-dose-only effect, or another doubt; inactive = no such curve, though single readings can be large; an effect the other way counts as inactive or inconclusive.

Legend:
[1] = qHTS Assay for Lipid Storage Modulators (AID 1519; calls by dose curve; as to activity change, negative = inhibition: % is scaled to controls: 0 for no effect and ±100 for the full control effect); conditions: Drosophila S3 cells, BODIPY lipid droplet/cell ratio, laser cytometry, cells loaded with oleic acid
Procedure, shortened: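 Cells seeded at 5,000 per well were treated with compounds over a concentration series and loaded with oleic acid (400 uM, as added). Lipid droplet fluorescence (488 nm excitation, 500-530 nm channel) was read by laser-scanning cytometry and normalized to 20 uM Triacsin C.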

[2] = target: Ubiquitin carboxyl-terminal hydrolase 1 (Homo sapiens) (UniProt O94782); assay: Inhibitors of USP1/UAF1: Pilot qHTS (AID 504865); conditions: purified USP1/UAF1, Ub-rhodamine cleavage fluorescence; series mostly up to 114 µM;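 also: rhodamine fluorescence freed from ubiquitin-rhodamine substrate followed over time; top concentration of the series differs between compounds; % is scaled to controls: 0 for no effect and ±100 for the full control effect; nearly all actives have a fitted effect of over 35% in size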
Sequence of Ubiquitin carboxyl-terminal hydrolase 1 (Homo sapiens) (O94782 whole entry, looked up): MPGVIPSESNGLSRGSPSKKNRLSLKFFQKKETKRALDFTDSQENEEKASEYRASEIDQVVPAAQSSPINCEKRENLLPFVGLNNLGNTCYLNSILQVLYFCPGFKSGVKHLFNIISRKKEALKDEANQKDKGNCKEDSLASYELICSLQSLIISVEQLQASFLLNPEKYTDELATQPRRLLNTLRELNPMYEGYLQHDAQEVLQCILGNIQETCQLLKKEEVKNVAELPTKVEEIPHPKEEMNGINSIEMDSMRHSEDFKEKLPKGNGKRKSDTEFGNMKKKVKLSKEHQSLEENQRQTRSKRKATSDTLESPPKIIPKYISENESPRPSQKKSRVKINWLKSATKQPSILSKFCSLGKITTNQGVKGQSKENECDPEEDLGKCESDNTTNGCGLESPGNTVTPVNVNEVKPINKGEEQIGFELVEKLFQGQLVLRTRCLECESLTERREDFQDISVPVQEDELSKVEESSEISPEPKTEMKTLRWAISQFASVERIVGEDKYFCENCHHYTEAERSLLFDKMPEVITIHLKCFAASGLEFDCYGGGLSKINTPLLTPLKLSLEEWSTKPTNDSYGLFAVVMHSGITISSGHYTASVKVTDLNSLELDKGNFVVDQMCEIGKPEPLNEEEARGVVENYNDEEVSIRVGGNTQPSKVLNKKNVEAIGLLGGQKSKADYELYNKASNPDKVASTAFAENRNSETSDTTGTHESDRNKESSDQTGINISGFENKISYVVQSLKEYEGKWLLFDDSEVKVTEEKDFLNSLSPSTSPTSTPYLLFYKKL
Procedure, shortened: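 In 50mM HEPES pH 7.8 containing 0.5mM EDTA, 1mM TCEP, 0.1 mg/ml BSA and 0.01% Tween-20, 1nM USP1/UAF1 is exposed to compound for 15 min, then Ub-Rho (150nM final) is added and fluorescence is read over time.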

[3] = target: DNA dC->dU-editing enzyme APOBEC-3G (Homo sapiens) (UniProt Q9HC16); assay: qHTS for inhibitors of Vif-A3G interactions: Validation (AID 588379); conditions: Vif-A3G protein interaction assay; series mostly up to 46.1 µM; also: 0% is about no effect
Sequence of DNA dC->dU-editing enzyme APOBEC-3G (Homo sapiens) (Q9HC16 whole entry, looked up): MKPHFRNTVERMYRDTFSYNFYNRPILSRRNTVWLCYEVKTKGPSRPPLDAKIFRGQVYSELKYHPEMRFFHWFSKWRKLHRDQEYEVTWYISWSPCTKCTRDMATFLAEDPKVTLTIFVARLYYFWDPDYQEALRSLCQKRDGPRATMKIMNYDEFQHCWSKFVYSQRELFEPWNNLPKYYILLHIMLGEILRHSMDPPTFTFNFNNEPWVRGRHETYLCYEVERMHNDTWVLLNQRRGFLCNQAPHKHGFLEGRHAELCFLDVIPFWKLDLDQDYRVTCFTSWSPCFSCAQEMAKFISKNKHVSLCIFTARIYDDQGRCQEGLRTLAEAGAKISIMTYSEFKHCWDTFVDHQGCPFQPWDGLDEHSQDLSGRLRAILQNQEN
Procedure, shortened: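 Yellow fluorescence (Ex 488, Em 500-530) of Vif-coexpressing HeLa A3G-eYFP cells, scanned by Acumen cytometer, reports blocked A3G degradation. Cells plated at 700/well overnight at 37 deg C before compound addition, then a further overnight compound incubation at 37 deg C.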

[4] = Cell Viability - LYMP2-010 (AID 981); conditions: LYMP2-010 lymphoblastoid cell viability, qHTS; series mostly up to 92.2 µM; also: nearly all actives have a fitted effect of over 55% in size; also: potency is read from the fitted curve at half-maximal effect
Procedure, shortened: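 This 24 hr viability screen uses LYMP2-010 lymphoblastoid cells, quantifies ATP via luciferase luminescence, and derives AC50 from Hill fits of qHTS concentration-response data.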

[5] = Cell Viability - LYMP2-012 (AID 982); conditions: LYMP2-012 lymphoblastoid cell viability qHTS; series mostly up to 92.2 µM;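 also: cellular ATP by luciferase luminescence where a drop means cytotoxicity; cells exposed to compound for one day before reading; 0% = DMSO only and full loss = 92 µM tetraoctylammonium bromide; nearly all actives have a fitted effect of over 55% in size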
[6] = Cell Viability - LYMP2-014 (AID 983); conditions: LYMP2-014 lymphoblastoid cells, viability qHTS; series mostly up to 92.2 µM;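 also: cells exposed to compound for 24 h at 37 °C; plate controls were DMSO only for no effect and 92 µM tetraoctylammonium bromide for full effect; nearly all actives have a fitted effect of over 50% in size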
Procedure, shortened: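 Quantitative HTS in lymphoblastoid cells: 24 hr compound exposure, then CellTiter-Glo ATP luminescence. Positive control was tetraoctylammonium bromide, 6.4pM to 92 uM.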

[7] = Cell Viability - LYMP2-016 (AID 984); conditions: LYMP2-016 lymphoblastoid cell viability, qHTS; series mostly up to 92.2 µM; also: % is scaled to controls: 0 for no effect and ±100 for the full control effect; nearly all actives have a fitted effect of over 55% in size
Procedure, shortened: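 Cells were seeded at 2500 per well and rested 5 hr before a 24 hr compound exposure at 37 C. Viability was then gauged as cellular ATP by luciferase luminescence, with AC50 values fitted to the Hill equation.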

[8] = Cell Viability - LYMP2-018 (AID 985); conditions: LYMP2-018 lymphoblastoid cells, viability (qHTS); series mostly up to 92.2 µM;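 also: plate controls were DMSO only for no effect and tetraoctylammonium bromide at 92 µM for full effect; nearly all actives have a fitted effect of over 50% in size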
Procedure, shortened: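 In this qHTS viability assay, cells are treated for 24 hr and cellular ATP is quantified by luciferase-based luminescence, with tetraoctylammonium bromide as positive control.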

[9] = Cell Viability - LYMP2-026 (AID 989); conditions: LYMP2-026 lymphoblastoid cell viability, qHTS; series mostly up to 92.2 µM;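 also: cells exposed to compound for 24 h at 37 °C; % is scaled to controls: 0 for no effect and ±100 for the full control effect; nearly all actives have a fitted effect of over 50% in size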
Procedure, shortened: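 Acute toxicity screen in complete culture medium, with 24 hr compound exposure at 37 C. Viability read as cellular ATP via luciferase reaction, with tetraoctylammonium bromide (6.4pM to 92 uM) as positive control.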

[10] = Cell Viability - LYMP1-002 - Assay at 24 hr (AID 993); conditions: LYMP1-002 lymphoblastoid cells viability; series mostly up to 92.2 µM; also: % is scaled to controls: 0 for no effect and ±100 for the full control effect
Procedure, shortened: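 Viability was judged from intracellular ATP using a luciferase read-out, following a 24-hour compound incubation at 37 C of lymphoblastoid cells seeded at 2500 per well. Concentration-response data were fitted to the Hill equation for AC50.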

[11] = qHTS Assay for Identification of Small Molecule Inducers of Hypoxia Response (AID 2120; active = well fitted curve in the direction sought with a large enough effect in the signal ratio, with a control signal flat, not every such curve was filed as active; the % refers to the signal ratio; also: 0% is about no effect); conditions: hypoxia response reporter cells, beta-lactamase ratio readout; series mostly up to 104 µM
Procedure, shortened: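 HRE-bla ME-180, 2500 cells/well, 0.5% dialyzed FBS medium; cpd titration, 17 h 37 degrees C; CCF4 2.5 h RT; Ex 405, Em 460/530 ratio -> %Activity, AC50.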

[12] = target: Estrogen receptor (Homo sapiens) (UniProt P03372); assay: qHTS assay for small molecule antagonists of estrogen receptor alpha signaling (AID 588513; active = well fitted curve in the direction sought with a large enough effect in the signal ratio, with a control signal flat, not every such curve was filed as active; the % refers to the signal ratio; also: % is scaled to controls: 0 for no effect and ±100 for the full control effect); conditions: ER-alpha-UAS-bla HEK293, beta-lactamase ratio, antagonist mode; series mostly up to 76.9 µM
Sequence of Estrogen receptor (Homo sapiens) (P03372 whole entry, looked up): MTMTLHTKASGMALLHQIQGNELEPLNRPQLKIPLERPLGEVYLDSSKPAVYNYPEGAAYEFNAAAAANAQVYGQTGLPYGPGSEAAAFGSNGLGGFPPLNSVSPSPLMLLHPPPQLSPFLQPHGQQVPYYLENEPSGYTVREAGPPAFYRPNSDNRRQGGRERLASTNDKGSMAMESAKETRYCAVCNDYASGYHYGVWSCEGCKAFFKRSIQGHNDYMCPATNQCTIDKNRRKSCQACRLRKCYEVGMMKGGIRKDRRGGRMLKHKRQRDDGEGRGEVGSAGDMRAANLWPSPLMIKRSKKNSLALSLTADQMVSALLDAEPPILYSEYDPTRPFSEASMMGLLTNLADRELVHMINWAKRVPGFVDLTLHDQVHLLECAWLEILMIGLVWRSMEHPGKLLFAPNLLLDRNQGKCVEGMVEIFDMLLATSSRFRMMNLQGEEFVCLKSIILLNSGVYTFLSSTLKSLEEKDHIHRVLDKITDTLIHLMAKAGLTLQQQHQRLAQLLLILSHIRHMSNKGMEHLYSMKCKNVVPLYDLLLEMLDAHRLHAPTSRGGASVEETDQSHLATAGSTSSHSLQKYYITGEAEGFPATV
Procedure, shortened: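 Fluorescence from CCF4 substrate after 2 h at room temperature gave reporter activity; cells had been exposed to compound and 0.5nM 17-beta-estradiol for 18 h at 37 C. Hill-equation fitting yielded IC50 and maximal response.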

[13] = target: ATP-dependent 6-phosphofructokinase (Trypanosoma brucei brucei) (UniProt O15648); assay: qHTS Assay to Find Inhibitors of T. brucei phosphofructokinase: hit validation (AID 492961);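 also: luminescence reports ADP formed as PFK phosphorylates fructose-6-phosphate with ATP; % is scaled to controls: 0 for no effect and ±100 for the full control effect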; conditions: T. brucei PFK, ADP-Glo luminescence; series mostly up to 51.4 µM
Sequence of ATP-dependent 6-phosphofructokinase (Trypanosoma brucei brucei) (O15648 whole entry, looked up): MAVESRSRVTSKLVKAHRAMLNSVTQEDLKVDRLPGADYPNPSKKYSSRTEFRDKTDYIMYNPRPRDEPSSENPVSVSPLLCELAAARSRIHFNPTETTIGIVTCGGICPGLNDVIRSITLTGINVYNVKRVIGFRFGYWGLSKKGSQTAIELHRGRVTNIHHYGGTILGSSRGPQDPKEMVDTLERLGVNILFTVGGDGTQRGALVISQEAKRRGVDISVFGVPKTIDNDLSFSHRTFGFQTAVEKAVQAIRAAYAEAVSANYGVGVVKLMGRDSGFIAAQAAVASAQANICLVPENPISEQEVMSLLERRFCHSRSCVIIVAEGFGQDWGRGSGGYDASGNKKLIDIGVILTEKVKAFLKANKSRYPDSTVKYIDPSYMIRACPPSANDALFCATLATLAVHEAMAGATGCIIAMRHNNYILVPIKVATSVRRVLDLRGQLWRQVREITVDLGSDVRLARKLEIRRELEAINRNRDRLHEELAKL
Procedure, shortened: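 ADP-Glo luminescence read-out of ADP formed by 1.25 nM PFK from 0.1 mM ATP and 0.5 mM F6P (TEA pH 8.0, 45 min, RT). Compounds titrated; activity normalized to no-enzyme and full-enzyme controls.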

[14] = Cell Viability - LYMP2-020 (AID 986); conditions: series mostly up to 92.2 µM;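 also: cells exposed to compound for 24 h at 37 °C; plate controls were DMSO only for no effect and tetraoctylammonium bromide at 92 µM for full effect; nearly all actives have a fitted effect of over 55% in size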
Procedure, shortened: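 Cells at 2500 per well receive a 24 hr compound exposure at 37 C. Viability is measured as ATP-dependent luciferase luminescence, with AC50 modeled from qHTS concentration-response curves.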

[15] = Cell Viability - LYMP2-022 (AID 987); conditions: LYMP2-022 lymphoblastoid cell viability; series mostly up to 92.2 µM
Procedure, shortened: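 In this qHTS cytotoxicity screen, compound titrations were incubated 24 hr at 37 C with human lymphoblastoid cells in complete medium. Luciferase-based ATP luminescence provided the viability signal.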

[16] = Cell Viability - LYMP2-024 (AID 988); conditions: LYMP2-024 lymphoblastoid cell viability; series mostly up to 92.2 µM;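 also: plate controls were DMSO only for no effect and 92 µM tetraoctylammonium bromide for full effect; nearly all actives have a fitted effect of over 60% in size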
Procedure, shortened: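 Cells at 2500 per well received compound for 24 hr after a 5 hr settling period. Viability was scored by CellTiter-Glo luminescence, with AC50 from Hill fits.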

[17] = Cell Viability - LYMP1-002 - Assay at 40 hr (AID 994); conditions: LYMP1-002 lymphoblastoid cell viability; series mostly up to 92.2 µM;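 also: 0% = DMSO only and full inhibition = 92 µM tetraoctylammonium bromide; nearly all actives have a fitted effect of over 60% in size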
Procedure, shortened: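 Concentration-dependent ATP loss after 40 hr treatment at 37 C defined toxicity; AC50 values were obtained by fitting the standard Hill equation.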

[18] = target: Estrogen receptor (Homo sapiens) (UniProt P03372); assay: qHTS assay for small molecule agonists of estrogen receptor alpha signaling (AID 588514; calls by dose curve;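 also: 0% = vehicle only and 100% = reference agonist; nearly all actives have a fitted effect of over 70% in size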); conditions: ER-alpha-UAS-bla HEK293, beta-lactamase ratio, 18 h, percent of full estradiol response, vehicle zero; series mostly up to 76.8 µM
Procedure, shortened: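 Fluorescence from CCF4 cleavage reports ER-alpha-driven beta-lactamase expression in HEK 293 cells treated 18 hrs at 37 C. Data normalized to 17-beta-estradiol (20 nM) and DMSO, fitted to Hill equation.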

[19] = target: Alpha-galactosidase A (Homo sapiens) (UniProt P06280); assay: Counterscreen for Glucocerebrosidase Inhibitors: qHTS Assay for Human alpha-Galactosidase at pH 4.5 (AID 992); conditions: purified enzyme, fluorogenic substrate; series mostly up to 76.9 µM; also: 0% is about no effect
Sequence of Alpha-galactosidase A (Homo sapiens) (P06280 whole entry, looked up): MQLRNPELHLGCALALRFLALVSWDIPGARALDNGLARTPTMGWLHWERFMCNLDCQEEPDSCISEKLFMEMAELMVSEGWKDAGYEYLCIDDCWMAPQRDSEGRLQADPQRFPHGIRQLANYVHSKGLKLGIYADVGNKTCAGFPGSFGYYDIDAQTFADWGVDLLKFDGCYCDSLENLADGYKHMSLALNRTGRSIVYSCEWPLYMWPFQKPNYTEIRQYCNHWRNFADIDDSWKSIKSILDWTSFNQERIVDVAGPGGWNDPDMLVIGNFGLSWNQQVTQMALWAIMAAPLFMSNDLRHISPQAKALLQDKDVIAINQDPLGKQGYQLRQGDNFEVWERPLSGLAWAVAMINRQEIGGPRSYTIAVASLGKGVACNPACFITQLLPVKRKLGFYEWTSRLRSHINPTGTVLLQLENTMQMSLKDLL
Procedure, shortened: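 Steps: enzyme (2 nM final), then compound across 0.7 nM to 77 uM, then 80 uM fluorogenic galactopyranoside substrate; incubate 20 min at room temperature; quench at pH 10; measure fluorescence at 365/440 nm.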

[20] = target: alpha-glucosidase (Oryza sativa, rice) (UniProt Q653V4); assay: Counterscreen for Glucocerebrosidase Inhibitors: qHTS Assay for Rice alpha-Glucosidase at pH 5.0 (AID 997); conditions: rice alpha-glucosidase enzyme activity; series mostly up to 76.9 µM;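 also: 0% = full activity with enzyme and -100% = basal without enzyme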
Procedure, shortened: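 Endpoint fluorogenic assay at pH 5.0: compounds (0.7 nM to 77 uM) titrated against 4 nM rice enzyme and 400 uM 4-MU-alpha-glucoside for 20 min at room temperature; NaOH/glycine stop, read ex 365/em 440 nm, Hill-fitted AC50.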

[21] = measured here: cell count channel max response
[22] = measured here: lipid channel max response

Nc1nc2c(ncn2[C@@H]2O[C@H](CO)[C@@H](O)[C@H]2O)c(=O)[nH]1
-11.6%: max response [1, 21]
-14.4%: max response [1, 22]
inactive: activity change, negative = inhibition ([1]; at 57.5 µM (top of the series)) -2.55% | outcome [2] | outcome [3]

Nc1ccccc1N
active: Potency [4] 15.8 µM
inactive: outcome [5] | outcome [6] | outcome [7] | outcome [8] | outcome [9] | outcome [10] | outcome [11] | outcome [12]

CC[C@]1(O)CC2CN(CCc3c([nH]c4ccccc34)[C@@](C(=O)OC)(c3cc4c(cc3OC)N(C)[C@H]3[C@@](O)(C(=O)OC)[C@H](OC(C)=O)[C@]5(CC)C=CCN6CC[C@]43[C@@H]65)C2)C1 (some centres not stated)
inactive: outcome [13]

Cc1ccc(N)cc1O
inactive: Potency [4] | outcome [5] | outcome [6] | outcome [7] | outcome [8] | outcome [14] | outcome [15] | outcome [16] | outcome [9] | outcome [10] | outcome [17] | outcome [11] | outcome [18]

CC(=O)O[C@H]1C(=O)[C@@]2(C)[C@H]([C@H](OC(=O)c3ccccc3)[C@]3(O)C[C@H](OC(=O)[C@H](O)[C@@H](NC(=O)c4ccccc4)c4ccccc4)C(C)=C1C3(C)C)[C@]1(OC(C)=O)CO[C@@H]1C[C@@H]2O
inactive: outcome [19] | outcome [20] | outcome [13] | outcome [2] | outcome [3] | outcome [18]

CC(C)C(N)C(=O)OCCOCn1cnc2c(=O)[nH]c(N)nc21 (configuration not stated)
9.47%: max response [1, 21]
inactive: activity change, negative = inhibition ([1]; at 57.5 µM (top of the series)) 7.31% | outcome [2]
21.7%: max response [1, 22]

CC(=O)O[C@@H]1CC(C)=C2[C@H]1[C@H](C)CC[C@H]2/C=C(\C)C(=O)O
inactive: Potency [4] | outcome [5] | outcome [6] | outcome [7] | outcome [8] | outcome [14] | outcome [15] | outcome [16] | outcome [9] | outcome [10] | outcome [17] | outcome [11] | outcome [12] | outcome [18]

COc1ccc(C[C@H](N)C(=O)N[C@@H]2[C@H](O)[C@H](n3cnc4c(N(C)C)ncnc43)O[C@@H]2CO)cc1
inactive: outcome [2]

CC(=O)c1cc2c(cc1O)OC(C)(C)C=C2
inactive: activity change, negative = inhibition ([1]; at 57.5 µM (top of the series)) 18.6% | outcome [2]
-14.4%: max response [1, 21]
0.328%: max response [1, 22]

COc1ccc2c(OC)c3ccoc3nc2c1OC
-6.85%: max response [1, 22]
inactive: activity change, negative = inhibition ([1]; at 25.7 µM (top of the series)) -9.25% | outcome [2] | outcome [3]
0.385%: max response [1, 21]
